The whole screen tested about 48,000 compounds, of which about 13,000 (27%) showed an effect of 50% or more. The list shows a part of the results.
test system: Wolbachia pipientis; assay: Anti-Wolbachia Cell-Based Screen; assay type: functional; design: scale not given: in the data most compounds retested in dose-response had high values; conditions: 5 µM

Row | Compound | Percent Effect [%]
1 | COc1ccc(C2CCCN2c2cnc3ccccc3n2)c(OC)c1 (stereo not drawn) | 8.411
2 | COCC(=O)N1CCCC2(CCN(c3ccccc3)C2=O)C1 (stereo not drawn) | -10.31
3 | O=C(c1ccc[nH]1)N1CCCn2cnc(COCC3CC3)c2C1 | -13.58
4 | CCCN1CCC(N(Cc2ncc(C)o2)C(C)=O)C1 (stereo not drawn) | 4.824
5 | Cc1ccc(CNCCC(O)(c2nccn2C)C(F)(F)F)o1 (stereo not drawn) | -16.77
6 | O=C(Cn1cnnn1)N1CCCCC1Cn1cccn1 (stereo not drawn) | -6.209
7 | O=C(NCC1(O)CCOc2ccccc21)Nc1ccc2c(c1)OCO2 (stereo not drawn) | 5.05
8 | COc1cc(C(C)=O)ccc1OCCNCc1ccco1.Cl | -30.68
9 | O=C(NC1CCCN(CCc2ccccc2)C1)c1ccccn1 (stereo not drawn) | 90.98
10 | COCC1CC2(CCN(C(=O)c3ccco3)CC2)CN1C(C)C.O=C(O)C(F)(F)F (stereo not drawn) | 111.9
11 | CC(CNC(=O)c1c[nH]nn1)Oc1ccccc1Br (stereo not drawn) | -9.853
12 | CC(C)CN1CC(O)CN(C(=O)c2cccc(C(F)(F)F)c2)CC1=O (stereo not drawn) | 93.47
13 | COc1ccccc1C1(CNc2cc(C(=O)N(C)C)ccn2)CC1 | -1.454
14 | CCNS(=O)(=O)C1CCN(C(=O)c2ccc(F)cc2)C1 (stereo not drawn) | 4.07
15 | Cc1ccc(N2CCCC(N(C)Cc3cc(C)no3)C2)nn1 (stereo not drawn) | 1.683
16 | COc1ccc(CCc2nnc(NC(=O)C3CC34CCC4)s2)cc1OC (stereo not drawn) | 134.8
17 | CC1CN(CC(=O)Nc2cccnc2)CCN1c1nccs1 (stereo not drawn) | 0.898
18 | OCC1(Cc2ccc(F)cc2F)CCCN(Cc2ccncc2)C1 (stereo not drawn) | -2.33
19 | CSc1[nH]nc(NC(=O)c2ccccc2)c1C#N | 100.8
20 | CCN(Cc1cccc2c1OCO2)C(=O)NCc1ccccn1 | 102.4
21 | COc1cccc(-c2cc(C(=O)Nc3nc[nH]n3)[nH]n2)c1 | 131.8
22 | COCC(c1ccccn1)N(C)C(=O)c1cc(-c2cccn2C)n[nH]1 (stereo not drawn) | -5.051

Row | Compound | Percent Effect [%]
23 | Cc1cccc(C2(C(=O)NS(=O)(=O)c3cnn(C)c3)CCCC2)c1 | -9.611
24 | CCCS(=O)(=O)N1CC(=O)N(Cc2cccc(OC)c2OC)CC(O)C1 (stereo not drawn) | 125.8
25 | NC(=O)c1ccc(CN2CCCC(O)C2)cc1 (stereo not drawn) | 1.38
26 | CNC(=O)[C@@]12CCCN(c3ncccn3)[C@@H]1CN(c1ncc(F)cn1)C2 | 0.8573
27 | CC(c1ccc(F)c(F)c1)N(C)CCS(=O)(=O)CCC(N)=O (stereo not drawn) | 2.944
28 | OCC1CCN(c2ccc(NCc3ccsc3)nc2)CC1 | -9.25
29 | COCCN1CCC(c2nc3c([nH]2)CC(C)(C)CNC3=O)C1 (stereo not drawn) | -9.937
30 | Cc1cc(-c2cnc(NCc3ccncc3)nc2C(C)C)on1 | 155.1
31 | COc1ccc(OC)c(Sc2ncccc2C(=O)NCCSC)c1 | 104.4
32 | CS(=O)(=O)NC[C@]12COC[C@H]1CN(C(=O)c1ccoc1)C2 | -2.074
33 | COCCN1C(=O)[C@H]2CC[C@@H]1CN(Cc1nnc(C3CC3)o1)C2 | 101
34 | CC(C)n1c2ccccc2c2c1cc(C(=O)NCCO)n2C(=O)N(C)C | 98.19
35 | CN(C)c1nc2c(c(=O)[nH]1)CCN(C(=O)c1cccc3nccnc13)C2 | 3.463
36 | COCCc1noc(-c2cn(CCc3ccccc3)nn2)n1 | -16.95
37 | CNC(=O)Cc1noc(Cc2ccc3c(c2)CCCC3)n1 | 11.56
38 | O=C(CCNC(=O)c1ccccc1N1CCOCC1)NC1CCCC1 | 3.858
39 | Cc1cc(C(=O)NCC(F)(F)F)c2c(C3CCNCC3)noc2n1 | 137.6
40 | CC(C)c1nnc(NC(=O)NCc2ccc(CO)c(F)c2)s1 | -3.606
41 | Cc1c(F)cccc1CN1CCn2nc(CNC(=O)N(C)C)cc2C1 | 9.061
42 | CCC(C)CN1CCC(n2cc(C3CCCC3)nn2)CC1 (stereo not drawn) | -13.12
43 | O=C(O)C(F)(F)F.O=C(O)C(F)(F)F.O=C(c1c[nH]cn1)N1CCC(F)(F)C2(CCN(c3ccccn3)C2)C1 (stereo not drawn) | 6.098
44 | Cc1cnn(CCNC(C)C(=O)Nc2ccc(Cl)cn2)c1 (stereo not drawn) | -21.66

Row | Compound | Percent Effect [%]
45 | Fc1ccccc1-c1cccc(C2CCCN(C3CCOCC3)C2)n1 (stereo not drawn) | 71.52
46 | CC(=O)Nc1nc(SCc2ccc3c(c2)OCO3)ns1 | 70.31
47 | CCOc1ccc(C#N)cc1NCC(=O)NC(=O)NC | 104.9
48 | Cc1nnn2c1COCC(CNC(=O)c1ccc3[nH]ccc3c1)C2 (stereo not drawn) | 13.15
49 | O=C(NCCC(O)c1cccs1)c1ccc(Br)o1 (stereo not drawn) | -2.242
50 | CN(C(=O)c1cccnc1)C1CCCN(CCc2ccccc2)C1 (stereo not drawn) | -6.072
51 | Cc1cc(CN(C)C(=O)NC2CCS(=O)(=O)C2)no1 (stereo not drawn) | 4.321
52 | c1nc(CCNc2nc(C3CC3)nc3c2CCNCC3)c[nH]1 | 9.275
53 | Cc1occc1C(=O)Nc1ccc(C(=O)NC[C@H]2CCCN2)cc1 | -11.64
54 | COc1ccccc1OCC(=O)n1ncc(C#N)c1N | -0.431
55 | Cc1ncsc1CN1C[C@@H]2COC[C@]2(C(=O)NC2CC(F)(F)C2)C1.O=C(O)C(F)(F)F | 20.27
56 | CS(=O)(=O)c1ccc(CN2CCCC3(C2)C(=O)Nc2ccccc23)cc1 (stereo not drawn) | 12.45
57 | O=C(CN1CCC(c2ccnn2CCO)CC1)NCC1CC1 | -5.639
58 | CCc1sc(-c2nnc(CNCCn3cccn3)o2)cc1C | -1.143
59 | CNc1ncc(-c2ccc(NC(=O)[C@@H]3CCCCN3)cc2)cn1 | 112.9
60 | COCC1CCCN(c2cncc(OCc3ccccc3)n2)C1 (stereo not drawn) | 88.62
61 | Cc1nc(O)cc(CN2C[C@H](NC(=O)C3CCC3)[C@@H](C3CC3)C2)n1 | -31.53
62 | CC(C)=CCCC1(C)C=Cc2c(cc(C)n(CC(=O)O)c2=O)O1 (stereo not drawn) | 107.4
63 | Cc1ccccc1C(=O)N1CCC2(CCCN2CCN(C)C)CC1.O=C(O)C(F)(F)F.O=C(O)C(F)(F)F | 100.3
64 | O=C([C@H]1COC[C@H]2CN(Cc3ccco3)C[C@H]21)N1CCCO1 | -9.766
65 | CN(CCO)Cc1nnc(C2CCN(C(=O)C3CCOCC3)CC2)n1C | -7.962
66 | O=C(NCC1(O)COCCN(Cc2cccc(O)c2)C1)c1ccccn1 (stereo not drawn) | 141

Row | Compound | Percent Effect [%]
67 | Cc1nc(C)n(C2CCCN(C(=O)Cc3n[nH]c4ccccc34)C2)n1 (stereo not drawn) | -3.08
68 | CCNc1ccnc(N2CCN(Cc3ncccc3C)CC2)n1 | 0.1311
69 | CCOCCCNC(=O)CCSCc1csc(C)n1 | 4.852
70 | COC(=O)CCNC(=O)c1coc(COc2ccc(F)cc2)n1 | -5.567
71 | Cc1noc(C)c1CN1CCc2ncc(CN3CCCC3)n2CC1.O=C(O)C(F)(F)F.O=C(O)C(F)(F)F | -7.49
72 | Cc1c(C(N)=O)sc2nc(C(F)(F)F)ccc12 | -3.926
73 | CCN(CC)C(=O)[C@@H]1C[C@@H](N)CN1C(=O)c1cc2c([nH]c1=O)CCC2 | -5.971
74 | CS(=O)(=O)NC[C@]12COC[C@H]1CN(Cc1ccc3c(c1)OCO3)C2.O=C(O)C(F)(F)F | 100.7
75 | CC(=O)N1CC2(CCN(C(=O)c3ccoc3)C2)C1 | -7.067
76 | Cc1ccsc1CN(Cc1ccccn1)CC(C)C | -7.102
77 | CNC(=O)[C@@]12CCO[C@@H]1CCN(S(=O)(=O)c1cc(C)cc(C)c1)C2 | 11.27
78 | CN(C)CCN1CCCC12CCN(C(=O)c1ccco1)CC2.O=C(O)C(F)(F)F.O=C(O)C(F)(F)F | 96.22
79 | Cc1cn(CC(=O)NC2CCN(C(=O)C3CC3)CC2)c2ccccc12 | 4.79
80 | CCCc1noc(CN(C)Cc2ccc3c(c2)OCO3)n1 | -4.394
81 | Cc1cc(N(Cc2cccnc2)C2CC2)n2nc(C(F)(F)F)nc2n1 | 19.73
82 | CC(=O)N1CCCC2(CCN(C(=O)c3nccnc3N)CC2)C1 | -5.274
83 | CCOc1ncccc1NC(=O)c1sccc1C | -6.226
84 | CCCn1nccc1C(=O)N1CCCC(C(=O)CCc2ccccc2)C1 (stereo not drawn) | 3.228
85 | O=C(Nc1ccc(I)cc1C(=O)NCCN1CCOCC1)c1ccco1 | 13.86
86 | CCCNC(=O)c1ccc(NC(=O)c2cccc(OCC)c2)cc1 | 17.24
87 | CC(C)C1CN(C(=O)c2cc(C3CC3)n[nH]2)CCC(=O)N1CC1CC1 (stereo not drawn) | 29.09
88 | CCc1nsc(N2CCCN(C(=O)COc3ccccc3)CC2)n1 | 6.055

Row | Compound | Percent Effect [%]
89 | O=C(O)[C@@H]1CN(Cc2c[nH]c(CC3CCCC3)n2)C[C@H]1c1ccccn1 | -9.177
90 | Nc1cc2c(nn1)CCN(C(=O)CC1CCCC1)C2 | -4.566
91 | Cc1cc2c(=O)n(CCOCCO)cnc2s1 | -13.8
92 | O=c1cc(CN2CCCC2)nc2n1CCCN(Cc1ccco1)C2 | 15.57
93 | NC(=O)N1CCCC(C(=O)NCCc2nc(Cc3ccccc3)no2)C1 (stereo not drawn) | 5.914
94 | CCCC(=O)NC1CCCN(c2cncc(Br)c2)C1 (stereo not drawn) | 2.547
95 | CN1N=C(C(=O)N2CCCC(CCc3cccc(F)c3)C2)CCC1=O (stereo not drawn) | -39.97
96 | Cl.NC(=O)C1CN(c2ccc(F)cc2)CCN1 (stereo not drawn) | 113.5
97 | CN(Cc1ccc(CCC(C)(C)O)cc1)Cc1cccc(O)c1 | -7.089
98 | COc1cc(F)ccc1-c1cnc(N)cn1 | 4.903
99 | CC(C)OCCCNC(=O)N(C)C(C)c1ccc(-n2cncn2)cc1 (stereo not drawn) | -7.098
100 | CCN(CC)c1ccc(CNC(=O)c2ccccn2)cn1 | 19.52
101 | Cc1[nH]nc2ncc(C(=O)N3CCN(C(C)(C)C)CC3)cc12 | 13.12
102 | CCc1nccn1-c1cccc(C2CCCN(C3CCCCC3)C2)n1 (stereo not drawn) | 96.78
103 | O=C(NCC1CC1)C1CN(C(=O)c2ccco2)CC12CCOCC2 (stereo not drawn) | -3.478
104 | CCN(CC(=O)NC(C)C)C(=O)c1csc(Cc2ccccc2)n1 | -19.99
105 | CN(C)c1cc(C(=O)N2CCCC2c2cnn(C)c2)ccn1 (stereo not drawn) | 118.6
106 | Cc1nc(CC(C)C)cc(C(=O)N2C[C@@H](CN(C)C)[C@@H](CO)C2)n1 | -9.006
107 | Cc1ccc(OC(C)CNC(=O)c2c[nH]nn2)cc1 (stereo not drawn) | 4.97
108 | O=C(CNC(=O)c1ccc(Cl)cc1)Nc1nccs1 | 62.52
